# Several values for one entry are separate records, joined by “and”; a condition that tells them apart may be missing. Equal entries are not always repeated. Results filed as inconclusive are left out. More than one record can exist for a structure, and the calls need not agree. Activity calls are given as the source filed them. How the source made its calls, unless noted: active means hit-call score of the fitted dose curve at least 0.9, where 1 is the maximum; inactive means score below 0.9.
# Legend:
# [1] = biological target: Nuclear respiratory factor 1 (Homo sapiens) (UniProt Q16656); test: ATG_NRF1_CIS: Attagene CIS-FACTORIAL HepG2 Assay for human Nuclear Respiratory Factor 1 (NRF1) Orphan Gene (AID 2282987); details: HepG2 NRF1 cis-element reporter, Attagene multiplex; actives raise or lower the signal
# Sequence of Nuclear respiratory factor 1 (Homo sapiens) (Q16656 whole entry, looked up, the tested form may be a part): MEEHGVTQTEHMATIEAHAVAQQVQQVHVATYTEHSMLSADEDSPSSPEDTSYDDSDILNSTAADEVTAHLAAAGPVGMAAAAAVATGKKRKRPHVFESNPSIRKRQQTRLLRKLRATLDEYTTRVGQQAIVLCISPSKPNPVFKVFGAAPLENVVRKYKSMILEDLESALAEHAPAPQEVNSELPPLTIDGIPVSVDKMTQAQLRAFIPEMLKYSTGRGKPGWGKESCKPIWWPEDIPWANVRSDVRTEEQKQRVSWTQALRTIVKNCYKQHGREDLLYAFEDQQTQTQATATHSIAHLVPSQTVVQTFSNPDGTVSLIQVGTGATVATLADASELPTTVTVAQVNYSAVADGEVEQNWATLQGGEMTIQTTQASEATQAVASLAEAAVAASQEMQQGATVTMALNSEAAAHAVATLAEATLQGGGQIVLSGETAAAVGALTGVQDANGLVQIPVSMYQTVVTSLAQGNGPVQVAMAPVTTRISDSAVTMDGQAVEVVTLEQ
# Procedure, shortened: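 Cells (HepG2, transient MRTU transfection) are exposed to compound for 24 h, then RNA isolated and reporter mRNA amplified and fluorescently labelled. Fragments are separated by capillary electrophoresis; signal change is fitted bidirectionally relative to DMSO.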
# [2] = ATG_NFI_CIS: Attagene CIS-FACTORIAL HepG2 Assay for human Nuclear Factor I (NFI) (AID 2282989); details: HepG2 cis-regulatory reporter, NFI response element transcription; actives raise or lower the signal
# Procedure, shortened: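 Reporter transcripts were measured by RT-PCR with fluorescent primer extension and capillary electrophoresis 24 h post-treatment. HepG2 cells carried transiently transfected cis-regulated reporter constructs reporting endogenous factor activity; gain or loss fitted against DMSO baseline.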
# [3] = biological target: Myc proto-oncogene protein (Homo sapiens) (UniProt P01106); test: ATG_Myc_CIS: Attagene CIS-FACTORIAL HepG2 Assay for human Myelocytomatosis (Myc) Proto-Oncogene Transcription Factor (AID 2282990); details: HepG2, Attagene cis-reporter transcription factor activity; actives raise or lower the signal
# Sequence of Myc proto-oncogene protein (Homo sapiens) (P01106 whole entry, looked up, the tested form may be a part): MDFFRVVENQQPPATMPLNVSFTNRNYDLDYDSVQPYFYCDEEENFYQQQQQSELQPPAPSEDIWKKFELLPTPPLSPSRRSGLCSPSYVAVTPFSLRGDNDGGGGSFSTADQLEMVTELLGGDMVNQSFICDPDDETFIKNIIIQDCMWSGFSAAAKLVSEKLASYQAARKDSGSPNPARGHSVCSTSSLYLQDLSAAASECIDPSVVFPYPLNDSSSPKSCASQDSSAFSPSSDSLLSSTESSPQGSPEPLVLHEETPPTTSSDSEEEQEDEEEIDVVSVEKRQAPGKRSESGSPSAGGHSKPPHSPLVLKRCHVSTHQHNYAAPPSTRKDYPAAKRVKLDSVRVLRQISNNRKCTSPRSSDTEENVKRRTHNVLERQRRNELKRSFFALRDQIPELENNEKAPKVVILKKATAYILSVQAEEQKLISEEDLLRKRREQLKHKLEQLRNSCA
# Procedure, shortened: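 Read-out: fluorescent reporter mRNA fragments resolved by capillary electrophoresis after RT-PCR. Human HepG2 liver cells carried transfected cis-element reporter units and were dosed for 24 h. Gain or loss of signal fitted relative to DMSO baseline.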
# [4] = ATG_NRF2_ARE_CIS: Attagene CIS-FACTORIAL HepG2 Assay for human Nuclear Factor Erythroid 2 Related Factor 2 (NFR2) response to Antioxidant Response Elements (ARE) (AID 2282992); details: HepG2 Attagene ARE/NRF2 reporter, transcription factor activity; actives raise or lower the signal;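 on AC50: reporter mRNA level measured by RT-PCR and capillary electrophoresis fluorescence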
# Procedure, shortened: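 Transient MRTU transfection of HepG2; 24 h compound exposure; TriZol RNA, RT with oligo(dT), PCR, 6-FAM primer extension, HpaI cut, CE. Bidirectional fit vs DMSO.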
# [5] = ATG_Oct_MLP_CIS: Attagene CIS-FACTORIAL HepG2 Assay for human Octamer-Binding Transcription Factor (Oct) (AID 2282993); details: HepG2 Attagene cis-factorial Oct reporter, mRNA; actives raise or lower the signal
# Procedure, shortened: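 Readout is reporter transcript level from RT-PCR with fluorescent primer extension and capillary electrophoresis, fitted in both directions against DMSO. Transfected HepG2 reporter units report endogenous factor activity after 24 h dosing.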
# [6] = biological target: Cellular tumor antigen p53 (Homo sapiens) (UniProt P04637); test: ATG_p53_CIS: Attagene CIS-FACTORIAL HepG2 Assay for human p53 Transcription Factor (AID 2282994); details: HepG2 p53 cis-element reporter, Attagene mRNA; actives raise or lower the signal
# Sequence of Cellular tumor antigen p53 (Homo sapiens) (P04637 whole entry, looked up): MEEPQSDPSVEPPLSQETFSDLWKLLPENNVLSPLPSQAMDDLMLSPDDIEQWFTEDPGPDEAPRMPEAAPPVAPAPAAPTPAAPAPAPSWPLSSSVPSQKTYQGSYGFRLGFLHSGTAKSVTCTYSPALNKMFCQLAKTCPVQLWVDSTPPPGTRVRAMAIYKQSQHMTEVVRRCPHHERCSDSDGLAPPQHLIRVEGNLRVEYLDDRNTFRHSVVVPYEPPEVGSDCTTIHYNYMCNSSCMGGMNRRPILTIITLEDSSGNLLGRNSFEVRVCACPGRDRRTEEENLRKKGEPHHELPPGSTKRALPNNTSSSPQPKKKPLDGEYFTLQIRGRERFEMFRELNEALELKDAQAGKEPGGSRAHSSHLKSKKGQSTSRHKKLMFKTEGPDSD
# Procedure, shortened: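 HepG2, transient MRTU transfection (cis promoter elements, endogenous TFs); 24 h dosing; RNA isolation, RT-PCR, 6-FAM primer extension, HpaI digest, CE fluorescence; bidirectional fit vs DMSO.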
# [7] = BSK_3C_uPAR: BioMAP Diversity Plus: 3C Assay for Urokinase-type plasminogen activator receptor (uPAR) Biomarker Activity (AID 2282998); details: BioMAP 3C HUVEC, uPAR biomarker ELISA; actives raise or lower the signal
# Procedure, shortened: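 Cell-surface uPAR on HUVEC (3C system) read by ELISA at 24 h post-treatment, with DMSO as baseline and fitting in both directions. Parallel cultures stained with SRB to flag overt cytotoxicity.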
# [8] = BSK_3C_VCAM1: BioMAP Diversity Plus: 3C Assay for Vascular cell adhesion molecule 1 (VCAM1) Biomarker Activity (AID 2282999); details: BioMAP 3C HUVEC, VCAM1 ELISA, cytokine-stimulated; actives raise or lower the signal
# Procedure, shortened: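 Human umbilical vein endothelial cells (3C system), biomarker read by ELISA 24 h after dosing; bidirectional fit against DMSO baseline. Cytotoxicity tracked by SRB total-protein staining in parallel cultures at biomarker time.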
# [9] = BSK_4H_Eotaxin3: BioMAP Diversity Plus: 4H Assay for Eotaxin 3 Biomarker Activity (AID 2283000); details: primary human endothelial cells (HUVEC); actives raise or lower the signal;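 on outcome: CCL26 protein level quantified by ELISA in parallel with SRB cytotoxicity check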
# Procedure, shortened: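 Endothelial primary cells (human umbilical vein) exposed to compound for 24 h. ELISA detection of Eotaxin-3.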
# [10] = biological target: human Peroxisome Proliferator-activated Receptor delta (PPARd), PPARD (gene 5467) (UniProt Q03181); test: ATG_PPARd_TRANS: Attagene TRANS-FACTORIAL HepG2 Assay for human Peroxisome Proliferator-activated Receptor delta (PPARd) (AID 2283002; active means hit-call score of the fitted dose curve at least 0.9, where 1 is the maximum)
# Sequence of human Peroxisome Proliferator-activated Receptor delta (PPARd), PPARD (gene 5467) (Q03181 whole entry, looked up, the tested form may be a part): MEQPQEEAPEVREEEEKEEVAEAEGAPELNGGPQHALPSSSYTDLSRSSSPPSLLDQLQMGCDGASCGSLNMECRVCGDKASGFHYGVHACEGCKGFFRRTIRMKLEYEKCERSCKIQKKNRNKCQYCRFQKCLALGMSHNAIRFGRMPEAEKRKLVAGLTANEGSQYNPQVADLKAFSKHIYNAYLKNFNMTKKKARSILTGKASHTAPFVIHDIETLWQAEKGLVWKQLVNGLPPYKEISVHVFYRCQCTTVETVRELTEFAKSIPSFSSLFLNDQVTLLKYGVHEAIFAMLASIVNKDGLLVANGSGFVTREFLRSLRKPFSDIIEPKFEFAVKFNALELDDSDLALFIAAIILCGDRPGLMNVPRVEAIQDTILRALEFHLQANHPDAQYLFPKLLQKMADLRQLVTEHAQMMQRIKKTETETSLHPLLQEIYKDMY
# Procedure, shortened: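 Read-out: reporter mRNA induction, quantified by fluorescent RT-PCR products resolved by capillary electrophoresis. Human HepG2 liver cells carried transiently transfected Gal4-UAS reporter constructs with chimeric NR-Gal4 fusions. Cells were dosed for 24 h; DMSO served as baseline.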
# [11] = BSK_3C_Proliferation: Cell Proliferation Assessment in the BioMAP Diversity Plus: 3C Assay (AID 2283006); details: primary human endothelial cells (HUVEC);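 on AC50: potency may reflect either rise or fall in cell number versus DMSO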
# Procedure, shortened: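 Read-out is total protein by SRB absorbance at 560 nm, taken as a proxy for relative cell number. Primary human umbilical vein endothelium cultured below confluence was dosed for 48 h, TCA-fixed and SRB-stained; curves were fitted bidirectionally versus DMSO.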
# [12] = biological target: Peroxisome proliferator-activated receptor gamma (Homo sapiens) (UniProt P37231); test: ATG_PPARg_TRANS: Attagene TRANS-FACTORIAL HepG2 Assay for human Peroxisome Proliferator-activated Receptor-gamma (PPARg) (AID 2283007; active means hit-call score of the fitted dose curve at least 0.9, where 1 is the maximum)
# Sequence of Peroxisome proliferator-activated receptor gamma (Homo sapiens) (P37231 whole entry, looked up, the tested form may be a part): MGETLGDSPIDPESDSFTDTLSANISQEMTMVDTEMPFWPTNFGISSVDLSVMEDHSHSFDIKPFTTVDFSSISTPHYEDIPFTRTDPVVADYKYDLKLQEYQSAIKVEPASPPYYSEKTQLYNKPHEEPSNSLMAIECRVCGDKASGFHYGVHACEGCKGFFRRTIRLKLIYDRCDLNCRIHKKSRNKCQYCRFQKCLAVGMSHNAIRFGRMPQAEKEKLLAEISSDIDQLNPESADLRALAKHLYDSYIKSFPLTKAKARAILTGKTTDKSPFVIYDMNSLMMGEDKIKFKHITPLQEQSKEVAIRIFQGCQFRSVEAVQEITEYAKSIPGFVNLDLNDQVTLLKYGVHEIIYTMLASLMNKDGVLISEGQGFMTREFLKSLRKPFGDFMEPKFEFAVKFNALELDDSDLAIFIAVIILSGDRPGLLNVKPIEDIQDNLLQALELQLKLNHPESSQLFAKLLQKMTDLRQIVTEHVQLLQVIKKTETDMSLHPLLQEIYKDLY
# Procedure, shortened: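 Gain-of-signal endpoint relative to DMSO, derived from reporter mRNA levels quantified by RT-PCR and capillary electrophoresis. Cells were HepG2 transiently expressing a chimeric NR-Gal4 construct with GAL4-UAS reporters, exposed to chemicals for 24 h.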
# [13] = biological target: Nuclear receptor subfamily 1 group I member 2 (Homo sapiens) (UniProt O75469); test: ATG_PXR_TRANS: Attagene TRANS-FACTORIAL HepG2 Assay for human Pregnane X Receptor (PXR) (AID 2283008; active means hit-call score of the fitted dose curve at least 0.9, where 1 is the maximum)
# Sequence of Nuclear receptor subfamily 1 group I member 2 (Homo sapiens) (O75469 whole entry, looked up, the tested form may be a part): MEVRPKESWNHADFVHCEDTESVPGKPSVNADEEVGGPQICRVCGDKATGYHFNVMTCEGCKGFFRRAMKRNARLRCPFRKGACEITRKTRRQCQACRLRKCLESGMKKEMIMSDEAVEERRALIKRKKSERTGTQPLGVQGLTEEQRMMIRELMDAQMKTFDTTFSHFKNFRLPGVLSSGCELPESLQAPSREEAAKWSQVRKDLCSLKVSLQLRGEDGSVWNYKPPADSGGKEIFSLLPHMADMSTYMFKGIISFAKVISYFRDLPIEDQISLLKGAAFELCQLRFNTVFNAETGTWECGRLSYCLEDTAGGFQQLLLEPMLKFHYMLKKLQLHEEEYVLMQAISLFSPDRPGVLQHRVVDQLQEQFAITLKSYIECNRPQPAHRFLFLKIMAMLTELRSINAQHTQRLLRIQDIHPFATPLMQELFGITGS
# Procedure, shortened: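 Read-out is fluorescence of labelled reporter cDNA fragments separated by capillary electrophoresis after RT-PCR and HpaI digestion. Source: HepG2 cells carrying PXR-GAL4/UAS reporter constructs, treated 24 h; activity fitted upward relative to DMSO.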
# [14] = biological target: human Retinoic Acid Receptor gamma (RARg), RARG (gene 5916) (UniProt P13631); test: ATG_RARg_TRANS: Attagene TRANS-FACTORIAL HepG2 Assay for human Retinoic Acid Receptor gamma (RARg) (AID 2283009; active means hit-call score of the fitted dose curve at least 0.9, where 1 is the maximum)
# Sequence of human Retinoic Acid Receptor gamma (RARg), RARG (gene 5916) (P13631 whole entry, looked up): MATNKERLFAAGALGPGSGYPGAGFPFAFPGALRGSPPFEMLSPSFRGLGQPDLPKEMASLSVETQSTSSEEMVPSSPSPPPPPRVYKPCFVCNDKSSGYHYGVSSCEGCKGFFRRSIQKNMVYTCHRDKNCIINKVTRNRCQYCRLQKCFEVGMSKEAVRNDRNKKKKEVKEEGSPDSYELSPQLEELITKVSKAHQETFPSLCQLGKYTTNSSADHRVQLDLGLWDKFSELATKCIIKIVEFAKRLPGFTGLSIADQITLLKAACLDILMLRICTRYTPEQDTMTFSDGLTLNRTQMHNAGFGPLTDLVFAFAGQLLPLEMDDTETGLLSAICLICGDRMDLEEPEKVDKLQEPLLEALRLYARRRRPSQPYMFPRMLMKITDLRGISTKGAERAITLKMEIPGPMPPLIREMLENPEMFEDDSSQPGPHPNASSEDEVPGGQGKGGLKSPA
# Procedure, shortened: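 Transient transfection of HepG2 with multi-reporter constructs, then 24 h chemical treatment. Total RNA isolated, reverse-transcribed, PCR-amplified, fluorescently labelled and resolved by capillary electrophoresis; activity scored as mRNA induction versus DMSO.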
# [15] = ATG_NF_kB_CIS: Attagene CIS-FACTORIAL HepG2 Assay for human Nuclear Factor Kappa B (NF-kB) (AID 2282991); details: HepG2 Attagene cis-factorial NF-kB reporter mRNA; actives raise or lower the signal
# Procedure, shortened: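 Measures mRNA induction of an NF-kB-responsive cis-element reporter in HepG2 cells transfected with multiple reporter units, sampled 24 h post-dosing; quantified by fluorescence after RT-PCR and capillary electrophoresis, fitted for activation or inhibition against DMSO.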
# [16] = BSK_3C_TissueFactor: BioMAP Diversity Plus: 3C Assay for Tissue Factor Biomarker Activity (AID 2282997); details: BioMAP 3C HUVEC, tissue factor biomarker readout; actives raise or lower the signal
# Procedure, shortened: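 Values derive from bidirectional curve fitting against DMSO of Tissue Factor ELISA signals, taken 24 h after dosing primary human umbilical vein endothelial cells.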
# [17] = biological target: human Peroxisome Proliferator-activated Receptor alpha (PPARa), PPARA (gene 5465) (UniProt Q07869); test: ATG_PPARa_TRANS: Attagene TRANS-FACTORIAL HepG2 Assay for human Peroxisome Proliferator-activated Receptor alpha (PPARa) (AID 2283001; active means hit-call score of the fitted dose curve at least 0.9, where 1 is the maximum)
# Sequence of human Peroxisome Proliferator-activated Receptor alpha (PPARa), PPARA (gene 5465) (Q07869 whole entry, looked up, the tested form may be a part): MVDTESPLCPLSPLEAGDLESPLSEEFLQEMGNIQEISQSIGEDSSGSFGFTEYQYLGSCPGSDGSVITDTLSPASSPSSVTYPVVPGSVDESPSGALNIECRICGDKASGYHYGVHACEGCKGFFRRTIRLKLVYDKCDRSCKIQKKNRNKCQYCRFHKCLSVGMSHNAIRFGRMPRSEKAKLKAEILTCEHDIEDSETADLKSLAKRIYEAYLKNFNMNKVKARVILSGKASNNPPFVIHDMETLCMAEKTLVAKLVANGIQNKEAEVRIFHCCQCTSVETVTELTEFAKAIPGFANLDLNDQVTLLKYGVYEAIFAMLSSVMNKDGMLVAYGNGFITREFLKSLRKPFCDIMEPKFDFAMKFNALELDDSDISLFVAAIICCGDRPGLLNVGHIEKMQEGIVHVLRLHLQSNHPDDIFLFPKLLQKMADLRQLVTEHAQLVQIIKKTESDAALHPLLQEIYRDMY
# Procedure, shortened: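 HepG2 cells transiently transfected with multiplexed GAL4-UAS reporters driven by exogenous chimeric NR-Gal4 proteins; reporter mRNA measured after 24 h dosing. Read-out by RT-PCR, 6-FAM labelling, HpaI digestion and capillary electrophoresis; gain of signal versus DMSO.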
# [18] = read-out: Intercellular Adhesion Molecule 1 (ICAM1), ICAM1 (gene 3383); test: BSK_3C_ICAM1: BioMAP Diversity Plus: 3C Assay for Intercellular Adhesion Molecule 1 (ICAM1) Biomarker Activity (AID 2283003); details: primary human endothelial cells (HUVEC); actives raise or lower the signal
# Procedure, shortened: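 ICAM-1 levels measured by ELISA after HUVEC cultures in the 3C system had been dosed for 24 h. Gain or loss of signal relative to DMSO was fitted in both directions.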
# [19] = biological target: Retinoic acid receptor alpha (Homo sapiens) (UniProt P10276); test: ATG_RARa_TRANS: Attagene TRANS-FACTORIAL HepG2 Assay for human Retinoic Acid Receptor alpha (RARa) (AID 2283005; active means hit-call score of the fitted dose curve at least 0.9, where 1 is the maximum)
# Sequence of Retinoic acid receptor alpha (Homo sapiens) (P10276 whole entry, looked up, the tested form may be a part): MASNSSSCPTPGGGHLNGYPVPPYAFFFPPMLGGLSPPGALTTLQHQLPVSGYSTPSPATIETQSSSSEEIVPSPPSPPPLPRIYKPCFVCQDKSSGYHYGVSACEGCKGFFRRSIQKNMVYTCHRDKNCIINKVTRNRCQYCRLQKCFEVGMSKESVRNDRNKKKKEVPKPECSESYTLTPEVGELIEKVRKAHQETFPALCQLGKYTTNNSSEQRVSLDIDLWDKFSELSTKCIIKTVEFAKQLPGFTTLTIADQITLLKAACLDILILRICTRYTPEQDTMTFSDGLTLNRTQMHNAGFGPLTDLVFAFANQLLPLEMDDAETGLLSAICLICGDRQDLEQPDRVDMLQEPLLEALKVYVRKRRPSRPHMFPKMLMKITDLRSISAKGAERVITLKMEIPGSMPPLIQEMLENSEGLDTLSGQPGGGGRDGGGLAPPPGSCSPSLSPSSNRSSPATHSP
# Procedure, shortened: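 HepG2 transiently transfected with multiplex GAL4-UAS reporter units including a human RARa–GAL4 chimera; 24 h compound exposure. Reporter mRNA quantified by RT-PCR, 6-FAM labeling and capillary electrophoresis; gain of signal versus DMSO.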
# [20] = biological target: human Retinoic Acid Receptor beta (RARb), RARB (gene 5915) (UniProt P10826); test: ATG_RARb_TRANS: Attagene TRANS-FACTORIAL HepG2 Assay for human Retinoic Acid Receptor beta (AID 2283004; active means hit-call score of the fitted dose curve at least 0.9, where 1 is the maximum)
# Sequence of human Retinoic Acid Receptor beta (RARb), RARB (gene 5915) (P10826 whole entry, looked up, the tested form may be a part): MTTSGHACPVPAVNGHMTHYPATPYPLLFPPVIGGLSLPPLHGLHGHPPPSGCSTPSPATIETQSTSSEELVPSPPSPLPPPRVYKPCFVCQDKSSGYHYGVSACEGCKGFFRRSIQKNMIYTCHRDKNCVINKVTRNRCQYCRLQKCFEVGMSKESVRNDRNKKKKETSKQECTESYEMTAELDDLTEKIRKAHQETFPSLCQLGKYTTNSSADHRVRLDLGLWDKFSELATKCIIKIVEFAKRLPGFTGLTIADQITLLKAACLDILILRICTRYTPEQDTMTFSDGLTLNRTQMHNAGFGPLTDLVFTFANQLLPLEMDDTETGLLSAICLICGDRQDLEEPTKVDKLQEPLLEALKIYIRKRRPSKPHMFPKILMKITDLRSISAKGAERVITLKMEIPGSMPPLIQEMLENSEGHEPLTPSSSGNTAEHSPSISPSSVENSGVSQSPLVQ
# Procedure, shortened: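 HepG2, transient MRTU transfection, NR–Gal4 chimera, 24 h treatment; RT-PCR plus CE fluorescence detection of reporter mRNA; gain of signal vs DMSO.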
structure (smiles),measurement,setting,value
C[C@]12CCC(=O)C=C1CC[C@@H]1[C@@H]2CC[C@@]2(C)[C@H]1CC[C@]2(C)O,AC50,[1],21.6 µM (active)
same,outcome,[1],inactive
same,outcome,[2],inactive
same,outcome,[3],inactive
same,AC50,[4],60.3 µM (active) and 53.6 µM (active) and 91.5 µM (active)
same,outcome,[5],inactive
same,AC50,[6],58.8 µM (active)
same,outcome,[6],inactive
same,outcome,[7],inactive
same,outcome,[8],inactive
same,outcome,[9],inactive
same,outcome,[10],inactive
same,AC50,[11],28.8 µM (active)
same,outcome,[12],inactive
same,outcome,[13],inactive
same,outcome,[14],inactive
Sc1ccccc1,outcome,[1],inactive
same,outcome,[2],inactive
same,outcome,[3],inactive
same,outcome,[15],inactive
same,AC50,[4],66 µM (active)
same,outcome,[4],inactive
same,outcome,[5],inactive
same,outcome,[16],inactive
same,outcome,[7],inactive
same,outcome,[8],inactive
same,outcome,[9],inactive
same,outcome,[17],inactive
same,outcome,[10],inactive
same,outcome,[11],inactive
same,outcome,[13],inactive
CCCCCCCCCC[N+](C)(C)CCCCCCCCCC,AC50,[1],100 µM (active)
same,outcome,[2],inactive
same,AC50,[3],7.82 µM (active)
same,outcome,[15],inactive
same,AC50,[4],3.63 µM (active)
same,AC50,[5],3.99 µM (active)
same,AC50,[6],100 µM (active)
same,AC50,[16],4.21 µM (active)
same,AC50,[8],6.12 µM (active)
same,AC50,[9],4.08 µM (active)
same,outcome,[17],inactive
same,AC50,[18],6.48 µM (active)
same,outcome,[19],inactive
same,AC50,[11],1.8 µM (active)
same,outcome,[12],inactive
same,outcome,[13],inactive
same,outcome,[14],inactive
c1cc2ccc3cccc4ccc(c1)c2c34,outcome,[1],inactive
same,outcome,[2],inactive
same,outcome,[3],inactive
same,outcome,[15],inactive
same,outcome,[4],inactive
same,outcome,[5],inactive
same,outcome,[6],inactive
same,outcome,[7],inactive
same,outcome,[8],inactive
same,outcome,[9],inactive
same,outcome,[10],inactive
same,outcome,[18],inactive
same,outcome,[20],inactive
same,outcome,[19],inactive
same,outcome,[11],inactive
same,outcome,[12],inactive
same,outcome,[13],inactive
same,outcome,[14],inactive
CCCN(CCC)N=O,outcome,[1],inactive
same,outcome,[2],inactive
same,outcome,[3],inactive
same,outcome,[15],inactive
same,outcome,[4],inactive
same,outcome,[5],inactive
same,outcome,[6],inactive
same,outcome,[16],inactive
same,outcome,[8],inactive
same,outcome,[9],inactive
same,outcome,[11],inactive
same,outcome,[14],inactive
Oc1ccc(C(c2ccc(O)cc2)(C(F)(F)F)C(F)(F)F)cc1,outcome,[1],inactive
same,AC50,[2],17.7 µM (active)
same,outcome,[2],inactive
same,AC50,[3],20.3 µM (active)
same,outcome,[3],inactive
same,outcome,[15],inactive
same,AC50,[4],11.1 µM (active) [middle of 4 runs]
same,AC50,[5],16.3 µM (active) and 16.7 µM (active) and 18.1 µM (active)
same,outcome,[5],inactive
same,AC50,[6],16.9 µM (active)
same,outcome,[6],inactive
same,AC50,[8],33.6 µM (active)
same,AC50,[9],34.8 µM (active)
same,outcome,[10],inactive
same,AC50,[18],38.3 µM (active)
same,AC50,[11],12.8 µM (active)
same,outcome,[12],inactive
same,AC50,[13],6 µM (active) [middle of 4 runs]

# Reference: PubChem BioAssay (EPA / NIEHS)
